Results as given in PubChem BioAssay.
Records with an inconclusive call do not appear. The source made the active and inactive calls. Unless noted, the limit is not given here; nearly all actives have AC50 up to about 26 µM.

What was measured:
[1] = viability loss in pontine glioma line – cell-based, SU-DIPG-XVII, MIPE5.0, CellTiter-Glo, qHTS, dose response (AID 1347060); conditions: CellTiter-Glo ATP luminescence;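 as to AC50: cells exposed to compound for 48 hours before viability readout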
[2] = viability loss in pontine glioma line – cell-based, SU-DIPG-XIII, MIPE4.0, CellTiter-Glo, qHTS, dose response (AID 1347061; cut-off not given, nearly all actives have AC50 up to about 37 µM;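 also: cells exposed to compound for 48 hours before readout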); conditions: CellTiter-Glo ATP luminescence
[3] = viability loss in pontine glioma line – cell-based, JHH-DIPG-1, MIPE4.0, CellTiter-Glo, qHTS, dose response (AID 1347062; cut-off not given, nearly all actives have AC50 up to about 27 µM;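 as to AC50: cells exposed to compound for two days before readout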); conditions: JHH-DIPG-1 viability, CellTiter-Glo ATP luminescence
[4] = viability loss in pontine glioma line – cell-based, SU-DIPG-IV, MIPE4.0, CellTiter-Glo, qHTS, dose response (AID 1347063; cut-off not given, nearly all actives have AC50 up to about 30 µM;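 also: compound exposure lasted 48 hours before the viability readout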); conditions: CellTiter-Glo ATP luminescence
[5] = viability loss in pontine glioma line – cell-based, SU-DIPG-XXV, MIPE5.0, CellTiter-Glo, qHTS, dose response (AID 1347065); conditions: CellTiter-Glo ATP luminescence;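 also: cells exposed to compound for 48 hours before ATP readout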
[6] = growth inhibition of DIPG cells – cell-based, MIPE4.0 library, CellTiter-Glo luminescence, qHTS (AID 1347066; cut-off not given, nearly all actives have AC50 up to about 30 µM;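 also: cells exposed to compound for 48 hours before readout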); conditions: SU-DIPG-VI viability, CellTiter-Glo ATP luminescence
[7] = JHH-DIPG-1 glioma cell viability, MIPE5.0 library, CellTiter-Glo luminescence, qHTS (AID 1347067); conditions: JHH-DIPG-1 glioma viability, CellTiter-Glo ATP luminescence;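 also: cells exposed to compound for 48 hours before readout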
[8] = growth inhibition of DIPG cells – cell-based, MIPE5.0 library, qHTS (AID 1347068; cut-off not given, nearly all actives have IC50 up to about 30 µM;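 as to IC50: cells exposed to compound for 48 hours before viability readout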); conditions: SU-DIPG-XXV viability
[9] = compounds altering HSF1 focus formation in cells – imaging, Selleck Cancer Library (AID 1347162; in the data active = plate-normalised HSF1 focus index below about 0.46); conditions: human cells, HSF1 nuclear foci imaging, at 10 µM; SSMD: measured here: HSF1 foci SSMD mean; cell count: measured here: cell number; plate-normalised HSF1 focus index: stronger effect = lower value
[10] = drug combination growth inhibition, ovarian cancer – cell-based, oncology-focused library, rucaparib conditional, profiling panel (AID 1508598;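 active = normalized viability below 100% at a tested concentration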); conditions: patient-derived ovarian cancer cells, CellTiter-Glo viability, 144 h, stronger effect = lower value
[11] = growth inhibition, single agent or in combination, cell-based, chromothripsis tumors, cisplatin or BGB combos (AID 1671449; in the data active = inhibition above about 80%;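 also: cells exposed for 96 hours; 0% = vehicle DMSO and 100% = killing by high DMSO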); conditions: LFS_MB_P medulloblastoma cells
[12] = growth inhibition, single agent and combos, cell-based, chromothripsis tumors, cisplatin or BGB combos (AID 1671450; in the data active = inhibition above about 80%;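 also: cells exposed to compound for four days; 0% = vehicle DMSO and 100% = cell killing by high DMSO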); conditions: HDN33 neuroblastoma cells, stronger effect = higher value
[13] = growth inhibition, single agents and combos, ICB984, cell-based, cisplatin or BGB combos, synergistic combos for chromothripsis tumors (AID 1671451; call rule not given here;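 also: cells exposed for 96 hours before readout; 0% = vehicle DMSO and 100% = killing by high DMSO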); conditions: ICB984 medulloblastoma cells, drug combinations, stronger effect = higher value
[14] = growth inhibition, single agents and combos, HTB85, cell-based, BGB or cisplatin IC20 combos, synergistic combos for chromothripsis tumors (AID 1671453; in the data active = inhibition above about 80%;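 also: cells exposed for 96 hours before readout; 0% = vehicle DMSO and 100% = high DMSO killing control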); conditions: HTB85 osteosarcoma cells, drug combinations, stronger effect = higher value
[15] = growth inhibition, MDA-MB-436, cell-based, BGB or cisplatin combos, synergistic combos for chromothripsis tumors (AID 1671458; call rule not given here;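 also: cells exposed for 96 hours; 0% = vehicle DMSO and 100% = killing by high DMSO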); conditions: MDA-MB-436 breast carcinoma growth inhibition, drug combinations, stronger effect = higher value
[16] = BT084 cell growth, single and combined drugs, ICGC_MB145, cisplatin and BGB IC40 combos (AID 1671461; in the data active = inhibition above about 80%;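 also: cells exposed to drugs for 96 hours; 0% = vehicle DMSO and 100% = high DMSO full killing control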); conditions: BT084 medulloblastoma cells, drug combinations, stronger effect = higher value
[17] = RCMB18 cell growth, single agent and combined, cisplatin and BGB IC40 combos (AID 1671462; in the data active = inhibition above about 80%;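 also: cells exposed to compound for four days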); conditions: RCMB18 medulloblastoma cells, stronger effect = higher value

CNC1CCC(N(Cc2cccc(-c3ccncc3)c2)C(=O)c2sc3c(F)ccc(F)c3c2Cl)CC1 (stereo unspecified)
active: AC50 [1] 23500 nM | AC50 [2] 14800 nM | AC50 [3] 26400 nM | AC50 [4] 23500 nM | AC50 [5] 18600 nM | AC50 [6] 23500 nM | AC50 [7] 26300 nM

COc1ccc(OC)c(-c2nnc3ccc(-c4ccc(OC)c(O[C@@H]5CCOC5)c4)nn23)c1
active: AC50 [1] 2950 nM | AC50 [2] 26400 nM | AC50 [3] 7430 nM | AC50 [4] 14800 nM | AC50 [5] 2630 nM | AC50 [6] 11800 nM

CN(C)C/C=C/C(=O)Nc1cc2c(Nc3ccc(F)c(Cl)c3)ncnc2cc1O[C@H]1CCOC1
-10.2: SSMD [9]
6000: cell count [9]
inactive: plate-normalised HSF1 focus index [9] 0.64 | viability ([10]; at 0.000305 µM, OCI-C5x cells, with rucaparib 10 µM, 100% = cells with rucaparib alone) 118% | viability ([10]; at 0.000305 µM, OCI-C5x cells, without rucaparib) 114% | viability ([10]; at 0.000305 µM, OCI-P5x cells, with rucaparib 20 µM, 100% = cells with rucaparib alone) 123% | viability ([10]; at 0.000305 µM, OCI-P5x cells, without rucaparib) 107% | viability ([10]; at 0.00122 µM, OCI-C5x cells, with rucaparib 10 µM, 100% = cells with rucaparib alone) 116% | viability ([10]; at 0.00488 µM, OCI-C5x cells, with rucaparib 10 µM, 100% = cells with rucaparib alone) 107% | viability ([10]; at 0.00488 µM, OCI-P5x cells, with rucaparib 20 µM, 100% = cells with rucaparib alone) 117% | viability ([10]; at 0.0195 µM, OCI-P5x cells, with rucaparib 20 µM, 100% = cells with rucaparib alone) 102% | viability ([10]; at 0.0781 µM, OCI-P5x cells, with rucaparib 20 µM, 100% = cells with rucaparib alone) 122% | viability ([10]; at 0.313 µM, OCI-P5x cells, with rucaparib 20 µM, 100% = cells with rucaparib alone) 120%
active: AC50 [1] 13200 nM | AC50 [2] 23500 nM | AC50 [3] 16600 nM | AC50 [4] 16600 nM | AC50 [5] 8330 nM | AC50 [6] 29600 nM | AC50 [7] 9340 nM | IC50 [8] 4170 nM | viability ([10]; at 0.00122 µM, OCI-C5x cells, without rucaparib) 100% | viability ([10]; at 0.00122 µM, OCI-P5x cells, with rucaparib 20 µM, 100% = cells with rucaparib alone) 97.9% | viability ([10]; at 0.00122 µM, OCI-P5x cells, without rucaparib) 99.7% | viability ([10]; at 0.00488 µM, OCI-C5x cells, without rucaparib) 80.6% | viability ([10]; at 0.00488 µM, OCI-P5x cells, without rucaparib) 99.9% | viability ([10]; at 0.0195 µM, OCI-C5x cells, with rucaparib 10 µM, 100% = cells with rucaparib alone) 70.1% | viability ([10]; at 0.0195 µM, OCI-C5x cells, without rucaparib) 66.7% | viability ([10]; at 0.0195 µM, OCI-P5x cells, without rucaparib) 96.3% | viability ([10]; at 0.0781 µM, OCI-C5x cells, with rucaparib 10 µM, 100% = cells with rucaparib alone) 67.5% | viability ([10]; at 0.0781 µM, OCI-C5x cells, without rucaparib) 69.5% | viability ([10]; at 0.0781 µM, OCI-P5x cells, without rucaparib) 94.8% | viability ([10]; at 0.313 µM, OCI-C5x cells, with rucaparib 10 µM, 100% = cells with rucaparib alone) 62.7% | viability ([10]; at 0.313 µM, OCI-C5x cells, without rucaparib) 63.1% | viability ([10]; at 0.313 µM, OCI-P5x cells, without rucaparib) 94.2% | viability ([10]; at 1.25 µM, OCI-C5x cells, with rucaparib 10 µM, 100% = cells with rucaparib alone) 6.05% | viability ([10]; at 1.25 µM, OCI-C5x cells, without rucaparib) 46% | viability ([10]; at 1.25 µM, OCI-P5x cells, with rucaparib 20 µM, 100% = cells with rucaparib alone) 8.68% | viability ([10]; at 1.25 µM, OCI-P5x cells, without rucaparib) 66.6% | viability ([10]; at 5 µM, OCI-C5x cells, with rucaparib 10 µM, 100% = cells with rucaparib alone) 3.87% | viability ([10]; at 5 µM, OCI-C5x cells, without rucaparib) 22.5% | viability ([10]; at 5 µM, OCI-P5x cells, with rucaparib 20 µM, 100% = cells with rucaparib alone) 0.219% | viability ([10]; at 5 µM, OCI-P5x cells, without rucaparib) 6.79%

CC(C)Nc1cc(C(F)(F)F)cc2nc(NC(=O)c3cccnc3)nn12
inactive: outcome [1] | outcome [2] | outcome [3] | outcome [4] | outcome [5] | outcome [6] | outcome [7] | outcome [8]

COc1ccc(C2CC(c3ccccc3)=NN2c2ccc(S(N)(=O)=O)cc2)cc1 (stereo unspecified)
active: AC50 [3] 4690 nM | AC50 [4] 16600 nM
2.07: SSMD [9]
inactive: outcome [1] | outcome [2] | outcome [5] | outcome [6] | outcome [7] | plate-normalised HSF1 focus index [9] 1.13
7280: cell count [9]

CCNC(=O)CCC/C=C\C[C@@H]1[C@@H](/C=C/C(O)CCc2ccccc2)[C@@H](O)C[C@@H]1O (stereo partly specified)
inactive: outcome [1] | outcome [2] | outcome [3] | outcome [4] | outcome [5] | outcome [6] | outcome [7] | outcome [8]

CC(C)C[C@H](NC(=O)[C@@H](NC(=O)c1cccc(-c2ccccc2)n1)[C@@H](C)O)B(O)O
active: AC50 [1] 45.6 nM | AC50 [2] 16600 nM | AC50 [3] 52.6 nM | AC50 [4] 23.5 nM | AC50 [5] 20.4 nM | AC50 [6] 66.2 nM | AC50 [7] 81.1 nM | IC50 [8] 25.7 nM

CN[C@@H](C)[C@H]1[C@H](O)C[C@@]2(C)[C@@H]3CC[C@H]4C(C)(C)[C@@H](NC)CC[C@@]45C[C@@]35CC[C@]12C
inactive: outcome [1] | outcome [2] | outcome [3] | outcome [4] | outcome [5] | outcome [6] | outcome [7] | outcome [8]

CCC[C@@H](C=O)NC(=O)[C@H](CC(C)C)NC(=O)[C@H](CC(C)C)NC(=O)OCc1ccccc1
active: AC50 [1] 332 nM | AC50 [2] 935 nM | AC50 [3] 372 nM | AC50 [4] 148 nM | AC50 [5] 186 nM | AC50 [6] 526 nM | AC50 [7] 525 nM | IC50 [8] 590 nM

O=C1CCC[C@@H]2[C@H]3CCC[N+]4([O-])CCC[C@@H](CN12)[C@@H]34 (stereo partly specified)
inactive: outcome [1] | outcome [2] | outcome [3] | outcome [4] | outcome [5] | outcome [6] | outcome [7] | outcome [8]

Cc1ccc([N+](=O)[O-])cc1S(=O)(=O)N(C)/N=C/c1cnc2ccc(Br)cn12
8.05%: inhibition ([16]; cisplatin combination, at 0.5 µM)
92.6%: inhibition ([14]; measured here: with BGB IC20, at 0.5 µM)
73.3%: inhibition ([15]; measured here: BGB combination, at 0.5 µM)
82.3%: inhibition ([12]; measured here: with BGB IC20 combination, at 0.5 µM)
77.3%: inhibition ([15]; measured here: cisplatin combination, at 0.5 µM)
89.9%: inhibition ([13]; BGB IC40 combo, at 0.005 µM)
100%: inhibition ([14]; measured here: with BGB IC20, at 5 µM)
93.2%: inhibition ([13]; BGB IC20 combo, at 0.005 µM)
118%: inhibition ([11]; measured here: combination with cisplatin, at 5 µM, stronger effect = higher value)
76.8%: inhibition ([17]; single agent, at 5 µM)
90.8%: inhibition ([14]; measured here: with cisplatin IC20, at 0.5 µM)
-33.9%: inhibition ([11]; measured here: combination with BGB IC40, at 0.005 µM)
-8.16%: inhibition ([11]; measured here: combination with cisplatin, at 0.5 µM, stronger effect = higher value)
99.9%: inhibition ([14]; single agent, at 5 µM)
7410: cell count [9]
99.6%: inhibition ([12]; single agent, at 5 µM) | inhibition ([14]; measured here: with cisplatin IC20, at 5 µM)
7.37: SSMD [9]
-25%: inhibition ([16]; single agent, at 5 µM)
89%: inhibition ([12]; measured here: with cisplatin IC20 combination, at 0.5 µM)
99.2%: inhibition ([13]; BGB IC40 combo, at 0.05 µM) | inhibition ([13]; cisplatin combo, at 0.05 µM)
99.4%: inhibition ([12]; cisplatin combo, at 5 µM)
-42.9%: inhibition ([16]; cisplatin combination, at 5 µM)
16.7%: inhibition ([16]; measured here: BGB IC40 combination 0.05 uM, at 0.05 µM)
98.8%: inhibition ([12]; BGB combo, at 5 µM)
59.8%: inhibition ([17]; cisplatin combo, at 5 µM)
74.2%: inhibition ([15]; measured here: cisplatin combination, at 5 µM)
-16.2%: inhibition ([13]; measured here: 5 uM single agent, at 5 µM)
inactive: plate-normalised HSF1 focus index [9] 1.46 | inhibition ([11]; at 0.5 µM, stronger effect = higher value) -21.6% | inhibition ([13]; at 0.5 µM) -28.7% | inhibition ([15]; at 0.5 µM) 77.8% | inhibition ([16]; at 0.5 µM) 17.8% | inhibition ([17]; at 0.5 µM) 68.3%
-58%: inhibition ([13]; cisplatin combo, at 5 µM)
active: AC50 [1] 132 nM | AC50 [2] 20.9 nM | AC50 [3] 33.2 nM | AC50 [4] 23.5 nM | AC50 [5] 118 nM | AC50 [6] 132 nM | AC50 [7] 166 nM | IC50 [8] 235 nM | inhibition ([12]; at 0.5 µM) 82.5% | inhibition ([14]; at 0.5 µM) 84.8%
54%: inhibition ([15]; measured here: BGB combination, at 5 µM)
-12.7%: inhibition ([17]; measured here: BGB IC40 combination, at 0.05 µM)
58.3%: inhibition ([17]; measured here: combination with cisplatin, at 0.5 µM)
-17.7%: inhibition ([11]; measured here: combination with BGB IC40, at 0.05 µM)
-7.86%: inhibition ([11]; measured here: combination with BGB IC20, at 0.005 µM)
-32.2%: inhibition ([13]; cisplatin combo, at 0.5 µM)
